Data as given in PubChem BioAssay (NCI).
Compounds without any hit were thinned out: in the full panel of roughly 83,000, 20% have a hit.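 A percent growth of 40 corresponds to 60% growth inhibition; 0 means no net growth; -100 means all cells died. Active threshold: below 10.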 Calls of active or inactive are those of the source.

These molecules were tested on HL-60(TB) leukemia (assay: NCI-60 one-dose screen, 48 h (100 = growth as untreated, 0 = no growth, -100 = all killed)). Conditions: 10 µM unless noted.

| SMILES | growth |
| --- | --- |
| CCOC(=O)C1C(=O)C=C(c2cc(OC)c(OC)c(OC)c2)CC1c1sc(N(C)Cc2ccccc2)nc1Cl (centres undefined) | 80.4% (inactive) |
| CC1=C(N2CCOCC2)C(N2CCOCC2)=C(C)C(=O)C1=O | 97.3% (inactive) |
| CC(=O)c1cc(O)ccc1O | 62.1% (inactive) |
| c1csc(-c2cc(-c3cc(-c4cccs4)[nH]n3)n[nH]2)c1 | 87.1% (inactive) |
| Nc1ccc2c(c1Br)Cc1ccccc1-2 | 56.3% (inactive) |
| COc1cc2c(cc1OC)-c1c(oc3c4c(ccc3c1=O)OC(C)(C)C=C4)CO2 | 46.4% (inactive) |
| CCOC(=O)C1=C(C)NC(=O)NC1c1c(Cl)n(-c2ccccc2)c2ccccc12 (centres undefined) | 73.4% (inactive) |
| COC(=O)c1ccc2c(c1)nc(-c1ccc(Cl)cc1)n2-c1cc(C(C)(C)C)[nH]n1 | 14.9% (inactive) |
| CCOC(=O)c1ccc2c(c1)nc(-c1ccc(OCc3ccccc3)c(OC)c1)n2-c1cc(C(C)(C)C)[nH]n1 | 81.6% (inactive) |
| O=C(NCc1ccc(Cn2c(=O)sn(-c3ccccc3)c2=O)cc1)OCc1ccc2c(Br)cc(Br)c(O)c2n1 | -41.3% (active) |
| O=C1c2c(c3c4ccccc4n(CCCCCCBr)c3c3[nH]c4ccccc4c23)C(=O)N1O | -41.7% (active) |
| COc1cc2c3c(cccc3c1)C(=O)N(CCN1CCCC1)C2=O | 26% (inactive) |
| CCCNC(=O)Oc1ccc(/C(=C(/C)Cc2ccc(OC)cc2)c2ccc(OCCN3CCCCC3)cc2)cc1 | 58.6% (inactive) |
| COc1cc(C(=O)/C=C/c2c(-c3cccs3)nc3sccn23)cc(OC)c1OC | 1.04% (active) |
| O=[N+]([O-])c1cc(Br)cc2c1[nH]c1ccc(Br)cc12 | 85% (inactive) |
| O=S(=O)(NC1c2ccccc2Oc2ccccc21)c1cc(Cl)ccc1Cl | 86.7% (inactive) |
| CCOc1ccc(C(=O)O)cc1 | 103% (inactive) |
| c1ccc(CN2C(c3ccccc3)=Nc3ccccc3C2c2c[nH]c3ccccc23)cc1 (centres undefined) | 19.6% (inactive) |
| N#C/C(=C\c1ccc(Br)cc1)n1nnc2cc(Cl)c(Cl)cc21 | -0.568% (active) |
| CC(=O)O[C@@H]1C[C@]2(C(C)C)O[C@@]1(C)[C@@H]1CCC(C)=C1[C@@H]2OC(=O)/C=C/c1ccccc1 | 78.8% (inactive) |

| SMILES | growth |
| --- | --- |
| CCN1CCN(Cc2ccc(NC(=O)Nc3cccc(-n4ccc5c(NC(=O)c6ccccc6)nccc54)c3)cc2C(F)(F)F)CC1 | 112% (inactive) |
| C=C1C(=O)O[C@H]2[C@H]1CC/C(CNC(=O)/C=C/c1cc(OC)c(OC)c(OC)c1)=C\CC[C@@]1(C)O[C@@H]21 | -33.3% (active) |
| CCN(CC)CCCNCc1cc(-c2ccccc2)nc2cc(Cl)ccc12 | 14% (inactive) |
| COc1ccc(/C(C)=C(\c2ccc(Cl)cc2)c2ccc(OCCN3CCCC3)cc2)cc1F | 0.205% (active) |
| C#Cc1ccc(-n2c(/C=C/c3ccc4ccccc4n3)nc3ncccc3c2=O)cc1 | -34.6% (active) |
| COc1ccc2nc3cc(Cl)ccc3c(N3CCN(c4ccnc(N5CCN(C)CC5)n4)CC3)c2c1 | 29.8% (inactive) |
| CN1CCN(Cc2ccc(NC(=O)c3cncc(C#Cc4c(N)ncc5ccc(F)cc45)c3)cc2C(F)(F)F)CC1 | 17.4% (inactive) |
| O=C(CSc1nc2ccc([N+](=O)[O-])cc2[nH]1)Nc1ccc([N+](=O)[O-])cc1 | 12.7% (inactive) |
| COc1cc2c(cc1-c1c(C)noc1C)ncc1nc(C3CC3)n([C@H](C)COC(F)F)c12 | 31% (inactive) |
| Cc1ccccc1NS(=O)(=O)c1cccc(C(=O)Nc2ccc(Br)cc2)c1 | 27.6% [25 µM] (inactive) |
| COC(=O)Nc1cccc(Cl)c1OC | 103% (inactive) |
| O=c1oc2ccc(F)cc2c(=O)n1-c1ccc(Br)cc1F | -45.3% (active) |
| O=C1c2cccc(NCCN=Cc3cc(O)ccc3O)c2C(=O)c2c(NCCN=Cc3cc(O)ccc3O)cccc21 | -72.5% (active) |
| Cn1c(COC(=O)NCCc2ccccn2)nc2c(N3CCOCC3)nc(Cl)nc21 | -36.9% (active) |
| O=S(=O)(NCCCNc1cc(-c2c(-c3cccc(O)c3)nc3sccn23)ccn1)c1cccc2ccccc12 | 41.3% (inactive) |
| Cc1n[nH]c2ccc(Br)cc2c1=O | 94.3% (inactive) |
| CCCCOc1nc2cc(Cl)ccc2cc1/C=C/c1cc(/C=C/c2cc3ccc(Cl)cc3nc2OCCCC)n(-c2ccccc2)n1 | 77.8% (inactive) |
| CN1CCN(CCC(=O)Nc2cccc(-n3cc(-c4ccncc4)c(-c4ccc(Cl)c(O)c4)n3)c2)CC1 | 5.71% (active) |
| Cc1ccc(CCC(=O)Nc2ncc(Cc3cc(Cl)ccc3Cl)s2)o1 | -40.4% (active) |
